Test systems include NCI-H23 lung; NCI-H226 lung; NCI-H322M lung; HOP-62 NSCLC; NCI-H460 lung; NCI-H522 lung; A549/ATCC NSCLC; 786-0 renal; COLO 205 colon; DU-145 prostate.
Assay in all cases: NCI-60 one-dose screen, 48 h (100 = growth as untreated, 0 = no growth, -100 = all killed)
Holding throughout (details): 10 µM

For 13 molecules, growth results are on record in PubChem BioAssay (NCI).

This is part of a sample that, as a whole, favours compounds with a hit. Of some 83,000 tested, about 20% had one in any assay.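 Single-concentration screen, 48 h exposure, 96-well plates. Endpoint: percent growth. Below 10 = active.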 A number with no mark means an inactive call. Calls of active or inactive are those of the source.

With `CCN(CC)CCNC(=O)c1ccc(NC(C)=O)cc1`, the growth in the assay on NCI-H23 lung is 94.5%; in the assay on NCI-H226 lung, 110%; in the assay with NCI-H322M lung, 105%; in the assay with HOP-62 NSCLC, 103%; with NCI-H460 lung, 113%; with NCI-H522 lung, 111%. Further, the growth was 98.5% in the assay with A549/ATCC NSCLC, 108% with 786-0 renal, 112% with COLO 205 colon and 119% in the assay with DU-145 prostate.

For `O=C1/C(=C\c2ccc(Cl)cc2)CN(C(=S)Nc2ccccc2)C/C1=C\c1ccc(Cl)cc1`, the growth is -52.8% (active) with NCI-H23 lung; -70.1% (active) in the assay on NCI-H226 lung; -20.7% (active) in the assay on NCI-H322M lung; -55.4% (active) in the assay with HOP-62 NSCLC; -70.8% (active) with NCI-H460 lung; -88.2% (active) with NCI-H522 lung. Besides, the growth was -21.4% (active) in the assay on A549/ATCC NSCLC, -86% (active) in the assay on 786-0 renal, -86.1% (active) in the assay on COLO 205 colon and -73.2% (active) with DU-145 prostate.

For `Nc1nccc(Nc2ccccc2)n1`, the growth in the assay with NCI-H23 lung was 101%; with NCI-H226 lung it was 91.7%; in the assay with NCI-H322M lung, 115%; in the assay with HOP-62 NSCLC it was 102%; in the assay with NCI-H460 lung it was 109%; in the assay on NCI-H522 lung, 135%. Further, the growth in the assay with A549/ATCC NSCLC is 99.1%; in the assay with 786-0 renal, 96.4%; in the assay on COLO 205 colon it was 114%; in the assay with DU-145 prostate, 109%.

As to `CCCCN(CCCC)CCCCCCCCC(O)c1cc2ccccc2c2ccccc12` (stereo not given), the growth in the assay on NCI-H23 lung is 40.8%; in the assay with NCI-H226 lung, 80.2%; with NCI-H322M lung, 84.5%; in the assay on HOP-62 NSCLC, 76.7%; in the assay on NCI-H460 lung, 54.2%; in the assay with NCI-H522 lung, 39.1%. The growth in the assay with A549/ATCC NSCLC is 56.8%; in the assay with 786-0 renal, 67.3%; in the assay on COLO 205 colon, 44.1%; in the assay on DU-145 prostate it was 69.7%.

In the case of `CN(C)N=Nc1nn(C(=O)Nc2ccc(Cc3ccccc3)cc2)c2ccccc12`, the growth in the assay with NCI-H23 lung is 61%; in the assay on NCI-H226 lung, 69.2%; in the assay with NCI-H322M lung, 81.3%; in the assay on HOP-62 NSCLC, 70.6%; in the assay on NCI-H460 lung, 11.4%; in the assay with NCI-H522 lung, 42.3%. The growth was 31.5% in the assay with A549/ATCC NSCLC, 49.9% with 786-0 renal, -53.4% (active) in the assay on COLO 205 colon and 60.8% in the assay with DU-145 prostate.

`O=C(N/N=C/c1ccccc1)C(Oc1ccccc1)c1ccccc1` (stereo not given): the growth was 89.1% in the assay with NCI-H23 lung; 97.5% in the assay on NCI-H226 lung; 94.2% in the assay with NCI-H322M lung; 95% in the assay on HOP-62 NSCLC; 94.5% in the assay with NCI-H460 lung; 65.5% in the assay with NCI-H522 lung. Besides, the growth was 111% in the assay on A549/ATCC NSCLC, 107% in the assay with 786-0 renal, 109% in the assay on COLO 205 colon and 107% with DU-145 prostate.

In the case of `CCCCC(CCCCCC(CCCC)NCc1ccc2c(c1)OCO2)NCc1ccc2c(c1)OCO2` (stereo not given), the growth in the assay with NCI-H23 lung was -98.5% (active); in the assay with NCI-H226 lung, -77.9% (active); with NCI-H322M lung, -91.6% (active); in the assay on HOP-62 NSCLC, -98.9% (active); in the assay with NCI-H460 lung it was -98.4% (active); in the assay on NCI-H522 lung, -91.2% (active). For the same molecule, the growth was -99.2% (active) in the assay with A549/ATCC NSCLC, -100% (active) with 786-0 renal, -97.5% (active) in the assay on COLO 205 colon and -100% (active) in the assay on DU-145 prostate.

As for `COc1cc(/C(=C2/O[C@@H]([C@H]3COC(C)(C)O3)[C@H]3OC(C)(C)O[C@@H]23)c2ccc3ccccc3c2)cc(OC)c1OC`, the growth in the assay on NCI-H23 lung was 46.2%; in the assay with NCI-H226 lung it was 66.9%; in the assay with NCI-H322M lung, 55.1%; in the assay on HOP-62 NSCLC it was 48%; in the assay with NCI-H460 lung, 43.4%; in the assay with NCI-H522 lung, 8.05% (active). Also, the growth with A549/ATCC NSCLC was -9.4% (active); in the assay with 786-0 renal, -1.42% (active); in the assay with COLO 205 colon it was 66.9%; in the assay on DU-145 prostate, 2.86% (active).

`N#Cc1cccc(OCc2nc(N)nc(N)c2-c2ccc(Cl)c(Cl)c2)c1`: the growth with NCI-H23 lung is 32.9%; in the assay on NCI-H226 lung, 46.7%; in the assay with NCI-H322M lung, 24.7%; with HOP-62 NSCLC it was 35.9%; in the assay on NCI-H460 lung it was 11.5%; in the assay with NCI-H522 lung it was 8.77% (active). In addition, the growth with A549/ATCC NSCLC is 7.65% (active); with 786-0 renal, 19.4%; in the assay on COLO 205 colon, 34.1%; in the assay with DU-145 prostate, 25.3%.

`O=c1c2ccccc2nc(SCCN2CCCCC2)n1CCc1ccccc1`: the growth was 77.5% with NCI-H23 lung; 101% in the assay with NCI-H226 lung; 97.6% in the assay with NCI-H322M lung; 89% in the assay with HOP-62 NSCLC; 105% in the assay on NCI-H460 lung; 89.2% in the assay on NCI-H522 lung. The growth was 87.9% in the assay with A549/ATCC NSCLC, 86.7% in the assay on 786-0 renal, 74.7% in the assay on COLO 205 colon and 101% in the assay on DU-145 prostate.

Regarding `COc1ccc2c(c1)C(=O)c1c-2c(OCCN(C)C)nc2ccccc12`, the growth is 41.5% with NCI-H23 lung; 45.5% in the assay with NCI-H226 lung; -5.17% (active) in the assay with NCI-H322M lung; 30.8% with HOP-62 NSCLC; 2.29% (active) with NCI-H460 lung; 21.2% in the assay with NCI-H522 lung. Also, the growth is 14% in the assay with A549/ATCC NSCLC, 33.7% in the assay on 786-0 renal, 23.4% in the assay on COLO 205 colon and 27% in the assay with DU-145 prostate.

With `CN1CCC2(CC1)NC(=O)c1c(c3ccc(Cl)c(Cl)c3n1C)C2C#N` (stereo not given), the growth is 76.6% in the assay on NCI-H23 lung; 53.8% in the assay with NCI-H226 lung; 85.6% in the assay with NCI-H322M lung; 58% in the assay on HOP-62 NSCLC; 49% in the assay with NCI-H460 lung; 76.3% in the assay on NCI-H522 lung. Further, the growth in the assay on A549/ATCC NSCLC is 63.7%; in the assay with 786-0 renal it was 68.7%; in the assay with COLO 205 colon, 58%; in the assay on DU-145 prostate it was 92.4%.

For `O=C(Nc1ccccc1)Nc1cccc(-n2cc(-c3ccncc3)c(-c3ccc(O)c(Cl)c3)n2)c1`, the growth in the assay on NCI-H23 lung is 74.2%; in the assay on NCI-H226 lung, 93.8%; with NCI-H322M lung it was 43.3%; with HOP-62 NSCLC it was 77.7%; in the assay with NCI-H460 lung it was 25.2%; with NCI-H522 lung it was 51.4%. The growth with A549/ATCC NSCLC was 35.5%; with 786-0 renal, 38.5%; with COLO 205 colon, 111%; in the assay with DU-145 prostate it was 71.1%.
